Giardia FBPA inh: qHTS Assay for Inhibitors of Fructose-1,6-bisphosphate Aldolase from Giardia Lamblia. Potency, µM (doses to about 59.6 µM), inactives show at the top dose activity, negative = inhibition, usual class: inhibitors. purified Giardia FBPA. AID 2451, 2010. hit rate 0.71% among 290,000; also: potency is read from the fitted curve at half-maximal effect; % is scaled to controls: 0 for no effect and ±100 for the full control effect; nearly all actives have a fitted effect of over 55% in size
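Giardia FBPA (40 nM reagent) was preincubated 10 min at RT with compound (up to 57.5 uM final), then substrate plus GAPDH/TPI/NAD/arsenate coupling system with diaphorase/resazurin was added; resorufin fluorescence (525/598 nm) was read after 20 min.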
RE007 growth inh: qHTS Assay for Inhibitors of the HIV-1 protein Vpr; S. pombe RE007 Vpr strain, BacTiter-Glo ATP luminescence, 24 h; Potency, µM (series often up to 92.2 µM), without a hit: at the highest dose activity change, negative = less growth, hits mostly inhibitors; hit rate 0.21% among 360,000; active = well fitted falling curve with a large enough effect; inconclusive = small, poorly fitted or top-dose-only effect; inactive = no such curve, though single readings can be large or run the other way; also: potency is read from the fitted curve at half-maximal effect; % is scaled to controls: 0 for no effect and ±100 for the full control effect; nearly all actives have a fitted effect of over 50% in size
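Fission yeast strain RE007, carrying one chromosomally integrated HIV-1 vpr copy, was seeded at OD 0.01 in PMG+AL medium with 23 nL pinned compound. After 24 h at 30 °C and 99% humidity, viability was read by BacTiter-Glo luminescence.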
TbPYK inhibitor: qHTS of Trypanosoma Brucei Inhibitors; pyruvate kinase (Trypanosoma brucei), Q57TT1; TbPYK enzyme, Kinase-Glo Plus ATP luminescence, 45 min; Potency, µM (highest dose often 76.8 µM), for inactives: at the top dose activity, negative = inhibition, hits mostly inhibitors; hit rate 0.12% among 410,000; also: potency is read from the fitted curve at half-maximal effect; % is scaled to controls: 0 for no effect and ±100 for the full control effect; nearly all actives have a fitted effect of over 50% in size
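Glycolytic pyruvate kinase of T. brucei was incubated with substrate, test compound and 130 uM ADP for 45 minutes at room temperature. Luminescent Kinase-Glo Plus signal was measured after 10 minutes.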
CHX counter: Cycloheximide Counterscreen for Small Molecule Inhibitors of Shiga Toxin; cell reporter, cycloheximide protein synthesis inhibition counterscreen; AID 2314, 2010; max response, %; hit rate 12% among 300,000; in the data active = max response mostly above about 13%, no sharp cut-off; inactive = mostly below about 14%; also: read at 38.3 µM for the half of the compounds with a filed dose; 0% is about no effect
LmPK inhibitor: qHTS Assay for Inhibitors of Leishmania Mexicana Pyruvate Kinase (LmPK); Potency, µM (titrated, usually from 57.5 µM), inactives show top-dose activity change, negative = inhibition, most hits filed as inhibitors; Q27686; purified LmPK, Kinase-Glo ATP luminescence, 1 h; hit rate 0.37% among 290,000; AID 1721, 2009; also: potency is read from the fitted curve at half-maximal effect; % is scaled to controls: 0 for no effect and ±100 for the full control effect
Target sequence (Q27686 whole entry, looked up): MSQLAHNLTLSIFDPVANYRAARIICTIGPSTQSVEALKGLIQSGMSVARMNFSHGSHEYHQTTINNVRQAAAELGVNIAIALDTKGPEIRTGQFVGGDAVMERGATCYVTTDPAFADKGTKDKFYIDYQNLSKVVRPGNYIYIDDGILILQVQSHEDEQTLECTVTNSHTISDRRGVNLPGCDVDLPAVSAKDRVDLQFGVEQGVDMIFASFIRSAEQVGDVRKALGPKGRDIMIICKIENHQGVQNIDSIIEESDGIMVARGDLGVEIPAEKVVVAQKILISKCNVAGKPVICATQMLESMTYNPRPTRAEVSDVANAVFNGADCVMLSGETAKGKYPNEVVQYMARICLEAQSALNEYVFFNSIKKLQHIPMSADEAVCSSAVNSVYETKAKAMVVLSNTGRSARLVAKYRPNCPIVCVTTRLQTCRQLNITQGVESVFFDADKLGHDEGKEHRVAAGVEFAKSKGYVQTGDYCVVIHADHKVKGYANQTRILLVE
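Pyruvate kinase activity monitored as ATP production (luciferase luminescence). Conditions: 0.1 nM enzyme, 0.5 mM PEP, 0.1 mM ADP, 1 h, RT; normalized against uninhibited and no-enzyme wells.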
Shiga toxin inh: A qHTS for Small Molecule Inhibitors of Shiga Toxin | hit rate 9.2% among 290,000 | AID 2315, 2010 | inhibition, % at 38.7 µM | Vero cells, Shiga toxin protein synthesis inhibition reporter; in the data active = inhibition mostly above about 28%, no sharp cut-off; inactive = mostly below about 43%; also: 0% is about no effect
* hit, by the source's call; [ ] = dose if it differs, or a comment. Shown is part of a subset that was picked to be rich in hits. Unless noted, calls follow the shape of the dose curve; as a rule, active = well fitted curve in the direction sought with a large enough effect; inconclusive = small, poorly fitted or top-dose-only effect, or another doubt; inactive = no such curve, though single readings can be large; an effect the other way counts as inactive or inconclusive.

For C/C(N)=C(/C#N)C(=O)COC(=O)c1cc(-c2ccc(Br)cc2)nc2ccccc12 the results were Giardia FBPA inh 21%, RE007 growth inh 1%, TbPYK inhibitor -1%, CHX counter 13*, LmPK inhibitor 2% and Shiga toxin inh 6.
For CCOC(=O)c1nnsc1Nc1ccc(C)c(C)c1 the results were Giardia FBPA inh -12%, RE007 growth inh inconclusive, TbPYK inhibitor inconclusive, CHX counter 43*, LmPK inhibitor 0% and Shiga toxin inh 59*.
`O=C(CSc1ccc(Cl)cc1)N/N=C/c1ccc([N+](=O)[O-])o1` gave Giardia FBPA inh -25%, RE007 growth inh -6%, TbPYK inhibitor -7%, CHX counter 14*, LmPK inhibitor 11% and Shiga toxin inh 19.
O=C(/C=C/c1ccc([N+](=O)[O-])cc1)Nc1cccnc1 was read as Giardia FBPA inh -2%, RE007 growth inh 9%, TbPYK inhibitor -7%, CHX counter 43*, LmPK inhibitor -20% and Shiga toxin inh 112*.
`Cc1ccc(-c2noc(CN(C)C(=O)c3ccoc3C)n2)cc1` gave Giardia FBPA inh 4%, RE007 growth inh 2%, TbPYK inhibitor -1%, CHX counter 19*, LmPK inhibitor -9% and Shiga toxin inh 88*.
For Cc1ccc(NC(=O)O/N=C/c2ccc(F)cc2)cc1 the results were Giardia FBPA inh -4%, RE007 growth inh -19%, TbPYK inhibitor 7%, CHX counter 33*, LmPK inhibitor 2% and Shiga toxin inh 47*.
COc1cc(OC)c2c(=O)c(-c3ccccc3)coc2c1 was read as Giardia FBPA inh -4%.
COc1ccccc1CNC(=O)CN1C(=O)COc2ccc(S(=O)(=O)N3CCCCC3)cc21 was read as RE007 growth inh -2%, TbPYK inhibitor -5%, CHX counter 11, LmPK inhibitor 3% and Shiga toxin inh 2.
For O=C(CCCn1c(=O)c2sccc2n(Cc2c(F)cccc2Cl)c1=O)NCc1ccccc1 the results were TbPYK inhibitor -1%.
`CN(/N=C/c1ccc(Cl)cc1)c1ncc(Cl)cc1C(F)(F)F` gave Giardia FBPA inh 0%, RE007 growth inh 6%, TbPYK inhibitor 2%, CHX counter 11*, LmPK inhibitor 0% and Shiga toxin inh 1.
CC1=NN(c2ccc(Cl)c(C(=O)O)c2)C(=O)C1 was read as Giardia FBPA inh 7%, RE007 growth inh 1%, TbPYK inhibitor 2%, CHX counter -3, LmPK inhibitor -2% and Shiga toxin inh 1.
CN1CCC2(CC1)CCN(C(=O)c1ccncc1)CC2 was read as Giardia FBPA inh 1% and TbPYK inhibitor 0%.
For Cc1cccc(-c2nsc(SCC(=O)NCc3ccc4c(c3)OCO4)n2)c1 the results were Giardia FBPA inh 6%, RE007 growth inh -3%, TbPYK inhibitor 2%, CHX counter -2, LmPK inhibitor -1% and Shiga toxin inh -11.
For C/C(=N\NC(=O)c1nn(C)cc1Br)c1ccc(NC(=O)c2ccncc2)cc1 the results were Giardia FBPA inh 4%, RE007 growth inh -2%, TbPYK inhibitor -3%, CHX counter 59*, LmPK inhibitor -4% and Shiga toxin inh 105*.
CCOc1ccccc1C(=O)N(Cc1ccc(N(C)C)cc1)CC1CCCO1 (configuration not stated) was read as TbPYK inhibitor -7%.
`O=C(/C=C/Nc1ccc(F)c(F)c1)c1cccs1` gave Giardia FBPA inh -7%, RE007 growth inh -26%, TbPYK inhibitor 0%, CHX counter 40*, LmPK inhibitor -29% and Shiga toxin inh 53*.
CC1CCN(c2ccc(NC(=O)c3ccc(Br)o3)cc2)CC1 was read as RE007 growth inh 12%, TbPYK inhibitor -3%, CHX counter 28*, LmPK inhibitor -6% and Shiga toxin inh 65*.
Screening Cc1cc(O)cc(O)c1C(=O)OC1(C)C(=O)C=C2C=C(/C=C/CO)OC=C2C1=O (configuration not stated) returned Giardia FBPA inh -13%.
For CN1CCN(/N=C/c2nc(-c3ccc(Cl)cc3)n3ccccc23)CC1 the results were Giardia FBPA inh inconclusive, RE007 growth inh -1%, TbPYK inhibitor -5%, CHX counter 32*, LmPK inhibitor 4% and Shiga toxin inh 39*.
COc1ccc(NC(=O)Nc2nnc(Cc3ccc(F)cc3)s2)cc1 was read as Giardia FBPA inh 7%, RE007 growth inh 32%, TbPYK inhibitor -1%, CHX counter 13, LmPK inhibitor 2% and Shiga toxin inh 8.
Screening Cc1ccc(NC(=O)c2ccc(Nc3ccccc3F)nc2)cc1 returned Giardia FBPA inh 1%, RE007 growth inh 3%, TbPYK inhibitor 1%, CHX counter 40*, LmPK inhibitor -3% and Shiga toxin inh 15.
Screening CCOC(=O)C1CCN(C(=O)Nc2ccc3c(c2)nc(C)n3C)CC1 returned Giardia FBPA inh -5%, RE007 growth inh 6%, TbPYK inhibitor 1%, CHX counter 49*, LmPK inhibitor -4% and Shiga toxin inh 53*.
For CCN(C(=O)Cn1nc(Cc2ccncc2)c2ccccc2c1=O)c1ccc(OC)cc1 the results were TbPYK inhibitor 0%.
Screening CCOc1ccc(C(=O)OCC(=O)N2CCCC2)cc1 returned Giardia FBPA inh 1%, RE007 growth inh 7%, TbPYK inhibitor -5%, CHX counter 27*, LmPK inhibitor -2% and Shiga toxin inh 59*.
COc1ccccc1CNS(=O)(=O)c1ccc2c(c1)NC(=O)CC(=O)N2 was read as TbPYK inhibitor 0%.
For O=c1c(-c2ccc(Cl)cc2)nc2cncnc2n1Cc1ccccc1Cl the results were Giardia FBPA inh -2% and TbPYK inhibitor -5%.
`CCCc1nn(C)c(C(=O)Nc2ccc3ccccc3c2)c1Cl` gave Giardia FBPA inh -2%, RE007 growth inh inconclusive, TbPYK inhibitor -2%, CHX counter 49*, LmPK inhibitor -2% and Shiga toxin inh 54*.

High-throughput results from PubChem BioAssay.
